# In PubChem BioAssay (Tox21):
# Inconclusive results are not listed. Where a call stands in place of a potency, no number is given. Activity calls are given as the source filed them. The call rests on the fitted dose curve; in most records, active means well fitted cell-killing curve with a large enough effect in the repeat runs; inconclusive means weak or mixed curves, or effect the other way; inactive means no such curve, though single readings can be large or run the other way.
# Assay: qHTS assay to identify small molecule antagonists of the progesterone receptor (PR) signaling pathway - cell viability counter screen (AID 1346798); further: nearly all actives have a fitted effect of over 50% in size
# Conditions: PR-UAS-bla HEK293T viability, CellTiter-Glo luminescence, 16 h; series mostly up to 92.4 µM
# From the text: National Center for Advancing Translational Sciences [NCATS]
# NIH Chemical Genomics Center [NCGC]
# U.S. Environmental Protection Agency [EPA]
# National Institutes of Environmental Health Sciences [NIEHS]
# National Toxicology Program [NTP]
# U.S. Food and Drug Administration [FDA]
# Progesterone receptor (PR), a nuclear hormone receptor, plays an important role in development, metabolic homeostasis and reproduction. It is activated by the steroid hormone progesterone. Endocrine disrupting chemicals (EDCs) and their interactions with steroid hormone receptors like PR causes disruption of normal endocrine function. To identify the compounds that inhibit PR signaling, a PR-UAS-bla GripTite cell line i.e. PR-UAS-bla HEK293T (Invitrogen, Carlsbad, CA, USA) containing a beta-lactamase reporter gene under the control of an UAS response element was used to screen Tox21 10K compound library. The cytotoxicity of the Tox21 compound library against the PR-bla cell line was tested in parallel by measuring the cell viability using CellTiter-Glo assay in the same wells.
# Tox21 Assay Protocol Summary:
# PR-UAS-bla HEK293T cells were dispensed at 3,000 cells/4 uL of assay medium containing 2% charcoal stripped FBS per well into black wall/clear-bottom 1536-well plates using a Multidrop Combi (ThermoFisher Scientific, Waltham, MA) dispenser. After the assay plates were incubated at a 37C and 5% CO2 for 4 hr, 23 nL of compounds dissolved in DMSO, positive controls or DMSO only was transferred to the assay plate by a Pintool station (Kalypsys, San Diego, CA), followed by addition of 1 uL of R5020 in assay medium using a Flying Reagent Dispenser (FRD, Aurora Discovery, San Diego, CA). The plates were incubated at 37C and 5% CO2 for 16 hr. Then 1 uL of LiveBLAzer B/G FRET substrate was added using a Flying Reagent Dispenser, the plates were incubated at room temperature for 2 hours, and fluorescence intensity was measured by an Envision plate reader (PerkinElmer, Shelton, CT). For cell viability readout that measures cytotoxicity, 4 uL/well of CellTiter-Glo reagent was added into the assay plates using a FRD. After 30 min incubation at room temperature, the luminescence intensity in the plates was measured using a ViewLux (PerkinElmer) plate reader.
Compound,Potency,"activity change, negative = cytotoxicity"
Oc1ccc2c3c1O[C@H]1[C@@H](O)C=C[C@H]4[C@@H](C2)NCC[C@@]341,inactive,–
O=C(Cl)/C=C/C(=O)Cl,inactive,–
c1ccc2c(c1)CCNC2,inactive,–
Cn1c(CCCC(=O)O)nc2cc(N(CCCl)CCCl)ccc21,inactive,–
C=CCN1CC[C@]23CCCC[C@H]2[C@H]1Cc1ccc(O)cc13,inactive,–
CN1C(=O)COc2c(C(=O)NC3CN4CCC3CC4)cc(Cl)cc21 (stereo not given),inactive,–
CCOP(=S)(OCC)Oc1ccc(Cl)cc1Cl,inactive,–
C[N+]1(C)CCCCC1,inactive,–
CCC(=O)c1ccc(Cl)cc1,inactive,–
N#CN=C1SCCN1Cc1ccc(Cl)nc1,inactive,–
CN(C)C(=O)Oc1cc(OC(=O)N(C)C)cc(C(O)CNC(C)(C)C)c1 (stereo not given),inactive,–
C[C@@H](N)[C@@H](O)c1ccccc1,inactive,–
COc1cccc([C@@]2(O)CCCC[C@@H]2CN(C)C)c1,inactive,–
O=c1[nH]c2ccccc2o1,inactive,–
CC#Cc1cc(C)nc(Nc2ccccc2)n1,inactive,–
CCN(CC)C1CCCCC1,inactive,–
[P]#[In],inactive,–
CCN(CCO)CCO,inactive,–
CN=CNc1ccc(C)cc1C,inactive,–
C/C=C/CC#N,inactive,–

Compound,Potency,"activity change, negative = cytotoxicity"
Cl/C=C/CCl,inactive,–
C#CC(C)(C)O,inactive,–
CC(C)(O)C(Cl)(Cl)Cl,inactive,–
CC[C@H](N)c1ccccc1,inactive,–
CCNP(=S)(OC)O/C(C)=C/C(=O)OC(C)C (stereo not given),inactive,–
CCCCCCCCSC(=O)Oc1cc(Cl)nnc1-c1ccccc1,inactive,–
CCOC(=O)COc1ccc(Cl)cc1Cl,inactive,–
NNCc1ccccc1,inactive,–
CC(=O)OCC1=C(C(=O)O)N2C(=O)[C@@H](N)[C@H]2SC1,–,2.66% [at 18.9 µM] (inactive)
CCOP(=S)(OCC)SCCl,inactive,–
CCOc1cc(OP(=S)(OC)OC)nc(CC)n1,inactive,–
C=C(Cl)CCl,inactive,–
CC(C)(C)C(=O)Cl,inactive,–
CCCOc1nn(C(=O)NS(=O)(=O)c2ccccc2C(=O)OC)c(=O)n1C,inactive,–
N#CN,inactive,–
Cc1ccc(-c2nc3ccc(C)cn3c2CC(=O)N(C)C)cc1,inactive,–
COc1cc(CCN)cc(OC)c1OC,inactive,–
CN(C)C1CCCCC1,inactive,–
COc1ccc(CN2CCNCC2)c(OC)c1OC,inactive,–
COP(=O)(O)OC,inactive,–
